Active and inactive are the calls of the source. Unless noted, how the calls were made is not given here.
How the values were obtained:
[1] = tested on: Wnt5a (protein binding on small-molecule microarray); experiment: small molecules binding Wnt5a protein – biophysical, small-molecule microarray, 635/667 nm fluorescence, primary screen (AID 1142); settings: 635 nm fluorescence, higher = more signal;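 further: fluorescence read at 667 nm with signal to noise per printed feature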
[2] = ATP-based viability of Huh7 replicon cells – cell-based, CellTiter-Glo luminescence, basal, 48 h, cytotoxicity control for HCV replication inhibitor project, primary screen (AID 1143); settings: higher = more signal, called active from +8 up or from −8 down;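 further: Huh7 hepatoma cells carrying a hepatitis C replication reporter with no stimulus; test concentration not given here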
[3] = Pseudomonas biofilm growth suppression – PAO1 strain, BacTiter-Glo luminescence, LB-PBS, primary screen (AID 1144); settings: P. aeruginosa PAO1 biofilm, 12 h, higher = more signal
[4] = basal CRE-LacZ reporter activity in PC12 – cell-based, unstimulated, primary screen (AID 1145); settings: no forskolin, luminescence, 4.5 h, higher = more signal, called active from +8 up or from −8 down
[5] = forskolin-driven CRE-LacZ activity in PC12 – cell-based, CRE-LacZ reporter, forskolin-stimulated, primary screen (AID 1146); settings: luminescence, 4.5 h, higher = more signal, called active from +8 up or from −8 down;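 further: PC12 cells with 6xCRE LacZ reporter stimulated by forskolin 10 µM; beta-galactosidase reporter signal reflecting CREB driven transcription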
[6] = target: Streptavidin (Streptomyces avidinii) (UniProt P22629); experiment: compounds binding control protein streptavidin – biophysical, small-molecule microarray, 635/667 nm fluorescence, artefact control for SMM compound annotation, primary screen (AID 1147); settings: higher = more signal;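 further: signal reflects streptavidin binding to arrayed compounds as a control protein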
Chain of Streptavidin (Streptomyces avidinii) (P22629 whole entry, looked up): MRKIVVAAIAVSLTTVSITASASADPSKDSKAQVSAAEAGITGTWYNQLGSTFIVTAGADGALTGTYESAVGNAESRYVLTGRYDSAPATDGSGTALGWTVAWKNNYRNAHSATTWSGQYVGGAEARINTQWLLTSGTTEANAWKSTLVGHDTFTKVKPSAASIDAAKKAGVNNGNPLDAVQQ

[7] = probe aInhba binding on compound microarray – biochemical, small-molecule microarray, 635/667 nm fluorescence, primary screen (AID 1148); settings: higher = more signal;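 further: score merges 667nm spot fluorescence with signal-to-noise for antibody binding to printed compounds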
Torsin-1A (Homo sapiens) [8] = target: Torsin-1A (Homo sapiens) (UniProt O14656); experiment: TOR1A wild-type binding on microarray – cell lysate, small-molecule microarray, lysate, 635/667 nm, primary screen (AID 1149); settings: COS7 hTOR1A-WT lysate, 635 nm fluorescence, higher = more signal
Chain of Torsin-1A (Homo sapiens) (O14656 whole entry, looked up): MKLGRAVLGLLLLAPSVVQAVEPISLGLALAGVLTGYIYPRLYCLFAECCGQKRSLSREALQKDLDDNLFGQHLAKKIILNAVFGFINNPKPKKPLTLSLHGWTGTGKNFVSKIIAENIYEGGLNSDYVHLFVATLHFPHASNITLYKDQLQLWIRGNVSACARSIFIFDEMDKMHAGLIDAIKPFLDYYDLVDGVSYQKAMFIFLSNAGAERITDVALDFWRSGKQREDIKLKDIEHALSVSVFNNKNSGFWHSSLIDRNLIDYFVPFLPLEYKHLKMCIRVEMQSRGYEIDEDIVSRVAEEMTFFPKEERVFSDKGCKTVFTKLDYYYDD

Torsin-1A (Homo sapiens) [9] = target: Torsin-1A (Homo sapiens) (UniProt O14656); experiment: torsin A mutant lysate binding on microarrays – cell lysate, small-molecule microarray, COS7 lysate, 635/667 nm fluorescence, primary screen (AID 1150); settings: COS7 hTOR1A mutant lysate, 635 nm fluorescence, higher = more signal;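 further: score pools 667 nm emission and signal to noise measuring lysate protein binding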
[10] = tested on: Sonic hedgehog protein (Shh); experiment: Sonic hedgehog microarray binding compounds – biochemical, small-molecule microarray, 635/667 nm fluorescence, primary screen (AID 1151); settings: 635 nm fluorescence, higher = more signal;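 further: Shh protein binding to compounds spotted on small-molecule microarray slides; score combines spot fluorescence intensity with signal-to-noise across triplicate slides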
[11] = optical density shifts of acrAB sulA E. coli – strain DRC41, OD650, 48 h, E. coli filamentation inducer project, primary screen (AID 1152); settings: higher = more signal, called active from +8 up or from −8 down;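 further: E. coli MC1000 strain DRC41 lacking acrAB efflux pump and sulA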
[12] = probe aLefty1 binding on compound microarray – biochemical, small-molecule microarray, 635/667 nm fluorescence, primary screen (AID 1153); settings: higher = more signal;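 further: score merges spot fluorescence with signal-to-noise ratio from the scanned slide images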
[13] = plasmodial surface anion channel blockers, osmotic lysis – cell-based, P. falciparum Indochina, OD700, 1 h, primary screen (AID 1154); settings: P. falciparum Indochina infected RBC osmotic lysis, higher = more signal, called active from +8 up or from −8 down
[14] = plasmodial surface anion channel blockers, osmotic lysis – cell-based, P. falciparum Indochina, OD700, 2 h, primary screen (AID 1155);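 further: lysis reports solute entry through the parasite surface anion channel PSAC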; settings: P. falciparum Indochina infected erythrocytes, higher = more signal, called active from +8 up or from −8 down
[15] = changes in parasitized red cell lysis, either direction – P. falciparum Indochina, OD700, 3 h, PSAC antagonist project, primary screen (AID 1156); settings: P. falciparum-infected erythrocytes, osmotic lysis, higher = more signal, called active from +8 up or from −8 down
[16] = plasmodial surface anion channel blockers, osmotic lysis – cell-based, P. falciparum Indochina, OD700, 18 h, primary screen (AID 1157); settings: P. falciparum Indochina infected erythrocytes, osmotic lysis OD700, 18 h; higher = more signal, called active from +8 up or from −8 down
[17] = S6 kinase pathway phospho-S6 level changes – cell-based, A549, cytoblot, luminescence, serum-stimulated, primary screen (AID 1158); settings: 5 h, higher = more signal;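 further: serum-stimulated A549 lung adenocarcinoma cells; signal is phosphorylated S6 detected by cytoblot immunostaining with HRP secondary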
[18] = target: NADPH oxidase 2 (Homo sapiens) (UniProt P04839); experiment: compounds shifting NOX2 Amplex Red fluorescence – cell-based, HEK293-NOX2, PMA-stimulated, NOX inhibitor project, primary screen (AID 1159); settings: 45 min, higher = more signal, called active from +8 up or from −8 down; further: test concentration not given here
Chain of NADPH oxidase 2 (Homo sapiens) (P04839 whole entry, looked up): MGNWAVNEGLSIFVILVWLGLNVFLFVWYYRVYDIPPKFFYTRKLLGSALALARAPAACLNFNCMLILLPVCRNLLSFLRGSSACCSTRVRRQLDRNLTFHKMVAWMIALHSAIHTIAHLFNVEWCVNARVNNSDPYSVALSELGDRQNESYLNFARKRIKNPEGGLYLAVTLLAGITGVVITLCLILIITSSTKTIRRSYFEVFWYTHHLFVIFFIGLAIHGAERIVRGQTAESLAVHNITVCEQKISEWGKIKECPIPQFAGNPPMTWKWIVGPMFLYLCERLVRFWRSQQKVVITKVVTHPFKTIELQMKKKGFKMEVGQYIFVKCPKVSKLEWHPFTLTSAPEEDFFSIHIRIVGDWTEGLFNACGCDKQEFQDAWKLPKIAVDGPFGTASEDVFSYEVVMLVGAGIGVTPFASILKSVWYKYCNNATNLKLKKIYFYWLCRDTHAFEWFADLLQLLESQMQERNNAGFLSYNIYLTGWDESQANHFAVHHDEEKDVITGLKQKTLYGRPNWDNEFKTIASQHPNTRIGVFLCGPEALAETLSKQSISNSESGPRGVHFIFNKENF

[19] = target: NADPH oxidase 4 (Homo sapiens) (UniProt Q9NPH5); experiment: compounds shifting NOX4 Amplex Red fluorescence – cell-based, HEK293-NOX4, tetracycline-induced, NOX inhibitor project, primary screen (AID 1160); settings: HEK293-NOX4, Amplex Red H2O2 fluorescence, 45 min; higher = more signal, called active from +8 up or from −8 down
Chain of NADPH oxidase 4 (Homo sapiens) (Q9NPH5 whole entry, looked up): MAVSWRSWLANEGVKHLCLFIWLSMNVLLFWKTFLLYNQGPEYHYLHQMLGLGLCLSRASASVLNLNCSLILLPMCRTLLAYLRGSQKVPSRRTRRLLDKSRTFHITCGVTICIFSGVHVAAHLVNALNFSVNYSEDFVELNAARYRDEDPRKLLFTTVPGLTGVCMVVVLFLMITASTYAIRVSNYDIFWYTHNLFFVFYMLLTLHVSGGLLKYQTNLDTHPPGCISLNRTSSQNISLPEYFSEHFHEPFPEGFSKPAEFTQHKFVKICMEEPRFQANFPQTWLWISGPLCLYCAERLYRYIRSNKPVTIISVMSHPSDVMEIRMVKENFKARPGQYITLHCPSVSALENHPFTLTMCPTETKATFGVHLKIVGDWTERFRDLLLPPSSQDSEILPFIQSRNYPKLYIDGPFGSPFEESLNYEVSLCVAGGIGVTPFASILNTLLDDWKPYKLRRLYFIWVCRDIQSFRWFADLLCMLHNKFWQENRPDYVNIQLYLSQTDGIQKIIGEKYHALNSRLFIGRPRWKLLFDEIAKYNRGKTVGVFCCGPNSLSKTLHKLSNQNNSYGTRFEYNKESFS

[20] = target: NADPH oxidase 5 (Homo sapiens) (UniProt Q96PH1); experiment: compounds shifting NOX5 Amplex Red fluorescence – cell-based, HEK293-NOX5, NOX inhibitor project, primary screen (AID 1161); settings: HEK293-NOX5, ionomycin, 45 min, higher = more signal
Chain of NADPH oxidase 5 (Homo sapiens) (Q96PH1 whole entry, looked up): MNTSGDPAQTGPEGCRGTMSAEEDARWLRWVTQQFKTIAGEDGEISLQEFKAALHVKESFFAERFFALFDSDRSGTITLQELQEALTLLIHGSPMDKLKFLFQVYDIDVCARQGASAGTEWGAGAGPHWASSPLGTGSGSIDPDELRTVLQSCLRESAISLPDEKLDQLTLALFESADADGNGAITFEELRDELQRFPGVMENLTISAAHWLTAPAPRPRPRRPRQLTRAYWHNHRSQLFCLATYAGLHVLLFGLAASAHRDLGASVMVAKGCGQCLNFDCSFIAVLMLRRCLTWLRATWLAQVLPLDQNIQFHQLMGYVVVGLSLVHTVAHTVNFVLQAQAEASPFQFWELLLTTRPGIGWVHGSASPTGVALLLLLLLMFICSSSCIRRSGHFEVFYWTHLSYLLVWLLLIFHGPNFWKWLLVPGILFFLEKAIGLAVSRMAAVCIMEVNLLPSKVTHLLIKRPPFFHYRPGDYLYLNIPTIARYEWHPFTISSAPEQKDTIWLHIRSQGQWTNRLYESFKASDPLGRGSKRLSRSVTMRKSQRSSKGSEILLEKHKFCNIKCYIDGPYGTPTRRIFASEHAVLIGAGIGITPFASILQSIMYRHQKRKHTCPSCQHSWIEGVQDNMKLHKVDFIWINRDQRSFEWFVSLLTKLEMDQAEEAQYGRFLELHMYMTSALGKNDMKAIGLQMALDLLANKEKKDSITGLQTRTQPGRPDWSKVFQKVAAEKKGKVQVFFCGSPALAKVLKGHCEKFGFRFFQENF

SMILES | composite z-score [1] | z-score [2] | z-score [3] | z-score [4] | z-score [5] | composite z-score [6] | composite z-score [7] | composite z-score (Torsin-1A (Homo sapiens) [8]) | composite z-score (Torsin-1A (Homo sapiens) [9]) | composite z-score [10] | z-score [11] | composite z-score [12] | z-score [13] | z-score [14] | z-score [15] | z-score [16] | z-score [17] | z-score [18] | z-score [19] | z-score [20]
CC(C)C[C@@H]1NC(=O)[C@@H]2C[C@H](C(=O)NCCCC[N+](C)(C)C)[C@H](c3cccc(OCCO)c3)N2C1=O | 0.379 | 0.347 (inactive) | -0.595 (inactive) | -0.943 (inactive) | -0.231 (inactive) | 0.154 | -0.025 | 1.3 | 0.66 | 2.11 | -0.44 (inactive) | 0.115 | 3.73 (inactive) | 1.16 (inactive) | -0.369 (inactive) | 0.645 (inactive) | -0.102 | -1.2 (inactive) | -0.152 (inactive) | -0.372
C[C@H]1ON(c2ccccc2)[C@@H](c2ccccc2)[C@@H]1C(=O)N1C(=O)OC[C@@H]1c1ccccc1 | -0.0367 | -0.133 (inactive) | 0.0377 (inactive) | -0.323 (inactive) | -0.251 (inactive) | 0.116 | -0.0403 | 0.151 | 0.201 | 0.657 | 0.319 (inactive) | -0.0141 | 1.66 (inactive) | 0.895 (inactive) | -0.372 (inactive) | 0.28 (inactive) | 0.238 | 0.198 (inactive) | -0.28 (inactive) | -0.654
O=C1NC(=O)C2C1C=CC(C(O)c1ccc(-c3ccccc3)s1)N2Nc1ccccn1 (stereo not given) | 0.368 | 0.429 (inactive) | -0.505 (inactive) | -0.329 (inactive) | 0.0978 (inactive) | 0.45 | -0.0662 | 0.351 | 0.898 | -0.0564 | -0.513 (inactive) | 0.114 | 2.41 (inactive) | 1.14 (inactive) | 0.216 (inactive) | 1.02 (inactive) | -0.697 | -1.09 (inactive) | -2.3 (inactive) | -1.44
Cc1ccccc1C(O)C1C=CC2C(=O)N(Cc3ccccc3)C(=O)C2N1n1cnnc1 (stereo not given) | 0.166 | -0.293 (inactive) | -1.45 (inactive) | -0.667 (inactive) | 0.688 (inactive) | 0.0691 | -0.0986 | 0.374 | 0.755 | 0.59 | -0.534 (inactive) | 0.0722 | 1.4 (inactive) | 1.2 (inactive) | 0.341 (inactive) | 0.927 (inactive) | -0.29 | -0.4 (inactive) | 0.1 (inactive) | 0.067
COC(=O)c1c(CC[C@@H](CO)NC(=O)N[C@@H](C)Cn2cc(C3(O)CCCC3)nn2)oc(C(C)=O)c1C(=O)OC | -0.22 | -2.75 (inactive) | -0.0355 (inactive) | 0.861 (inactive) | -0.144 (inactive) | 0.0648 | 0.117 | 0.862 | 0.277 | 2.16 | -0.274 (inactive) | 0.0561 | 1.88 (inactive) | -0.8 (inactive) | 0.816 (inactive) | -1.45 (inactive) | 2.2 | -2.54 (inactive) | -1.84 (inactive) | -2.35
C=CCC(OC(C)=O)[C@@H]1[C@@H](N(Cc2ccc(-c3cccc(C(F)(F)F)c3)o2)C(=O)c2cccc3ccccc23)c2cc(OCCCO)ccc2N1C(=O)c1ccc(-c2ccccc2)cc1 (stereo not given in full) | 0.0391 | -1.63 (inactive) | 0.595 (inactive) | -0.272 (inactive) | -0.262 (inactive) | 0.0133 | -0.0112 | 0.1 | -0.138 | 1.06 | -0.985 (inactive) | -0.012 | 0.531 (inactive) | 0.431 (inactive) | 2.33 (inactive) | 0.485 (inactive) | -0.326 | -0.959 (inactive) | -1.45 (inactive) | -1.08
C[N+](C)(C)CCCCCCNC(=O)[C@@H]1C[C@@H]2C(=O)NCC(=O)N2[C@@H]1c1cccc(OCCO)c1 | 0.338 | -3.36 (inactive) | -1.82 (inactive) | -0.797 (inactive) | -0.933 (inactive) | -0.357 | -0.0986 | 0.335 | -0.371 | 2.16 | 1.73 (inactive) | 0.197 | 3.17 (inactive) | -1.25 (inactive) | 1.56 (inactive) | -1.95 (inactive) | 0.927 | -2.72 (inactive) | -4.12 (inactive) | -5.67
COCCCNC(=O)[C@@H]1c2ccccc2C(=O)N(Cc2cc(F)cc(C(F)(F)F)c2)[C@H]1c1ccc(CO)cc1 | -0.575 | -0.016 (inactive) | -0.043 (inactive) | 0.944 (inactive) | -0.224 (inactive) | -0.716 | -0.264 | -2.22 | -0.0932 | -0.508 | -0.0134 (inactive) | -0.25 | 1.49 (inactive) | 0.35 (inactive) | 0.62 (inactive) | 0.0592 (inactive) | -0.731 | 0.193 (inactive) | 0.401 (inactive) | 0.774
COc1ccc([Si](C)(C)[C@H]2[C@H](CC(=O)N3CCC[C@H]3CO)O[C@@]3(C(=O)N(Cc4ccc(N5C(=O)c6cccc7cccc5c67)cc4)c4ccccc43)[C@@H]2C)cc1 | 0.213 | -3.73 (inactive) | 0.0403 (inactive) | 0.543 (inactive) | -0.594 (inactive) | 0.197 | 0.134 | 0.81 | 0.397 | 2.05 | -0.0217 (inactive) | 0.0903 | 6.9 (inactive) | 1.31 (inactive) | 1.72 (inactive) | 0.771 (inactive) | 0.298 | 1.86 (inactive) | 1.19 (inactive) | 2.62

Reference: PubChem BioAssay
